Screening results: PubChem, National Center for Advancing Translational Sciences (NCATS)
RORg inh – ROR gamma (mouse) transcription inhibition. 310,000 compounds, 5.4% hits. Drosophila S2 Gal4-RORgamma UAS-luciferase reporter, 20 h. Potency, µM (series often up to 53.6 µM), for the others: at the highest dose activity change, negative = inhibition, usual class: inhibitors; note: potency is the fitted concentration of half-maximal effect; % is set by controls: 0 for no effect and ±100 for the full control effect; nearly all actives have a fitted effect of over 60% in size
Target sequence (P51450 whole entry, looked up, the tested form may be a part): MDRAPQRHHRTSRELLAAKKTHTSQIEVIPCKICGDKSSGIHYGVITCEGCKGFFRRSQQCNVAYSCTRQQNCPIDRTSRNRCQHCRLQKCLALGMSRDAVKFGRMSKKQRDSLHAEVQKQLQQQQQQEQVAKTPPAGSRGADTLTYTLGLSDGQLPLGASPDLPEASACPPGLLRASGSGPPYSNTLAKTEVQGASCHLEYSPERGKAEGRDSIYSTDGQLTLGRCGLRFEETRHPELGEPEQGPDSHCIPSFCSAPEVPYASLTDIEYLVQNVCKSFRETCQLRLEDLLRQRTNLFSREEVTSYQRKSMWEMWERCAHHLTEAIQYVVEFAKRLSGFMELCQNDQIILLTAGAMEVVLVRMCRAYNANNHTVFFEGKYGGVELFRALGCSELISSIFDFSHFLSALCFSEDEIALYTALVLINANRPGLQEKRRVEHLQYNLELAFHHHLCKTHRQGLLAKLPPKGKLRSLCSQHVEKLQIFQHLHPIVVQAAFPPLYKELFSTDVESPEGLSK
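Stably transfected Drosophila Schneider cells are the test system, with ROR gamma fused to Gal4 and luciferase under UAS control; luminescence is read after 20 hr of 700 uM copper sulfate induction at ambient temperature.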
VP16 counter – inhibits Gal4-VP16 luciferase reporter, ROR gamma counter-screen; Drosophila S2 Gal4-VP16 UAS-luciferase, luminescence, 20 h; Potency, µM (highest dose often 53.6 µM), for the others: top-dose activity, negative = inhibition, hits mostly inhibitors; 310,000 compounds, 3.5% hits;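 note: Gal4-VP16 expression switched on by copper sulfate through the metallothionein promoter; potency is the fitted concentration of half-maximal effect; % is set by controls: 0 for no effect and ±100 for the full control effect; nearly all actives have a fitted effect of over 50% in size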
SW480 rereplic – DNA re-replication induction in SW480 cells | SW480 DNA re-replication, Hoechst DNA content imaging, 48 h | Potency, µM (series often up to 46.1 µM), for inactives: at the highest dose re-replication activation, usual class: activators | 340,000 compounds, 1.8% hits; note: potency is the fitted concentration of half-maximal effect; % of control where 0% means no effect; nearly all actives have a fitted effect of over 55% in size
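Quantitative HTS format with DMSO vehicle controls; 48 hr drug incubation at 37 C, then 40 min Hoechst staining and scanning imager measurement at 405 nm excitation.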
IL1B secr inh – blocks inflammasome-driven IL-1 beta release; THP-1 LPS/ATP IL-1B secretion, AlphaLISA, 16 h; hits give low values; activity change, % at 57.5 µM; 360,000 compounds, 4.7% hits; in the data active = activity change below about -50%; inconclusive = mostly about -30% to -49%; note: % is set by controls: 0 for no effect and ±100 for the full control effect
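THP-1 cells pretreated 1 hr with compounds (up to 57.5 uM final), then stimulated with LPS (250 ng/mL final) plus ATP (1.25 mM final); secreted IL-1B measured by AlphaLISA after 16 hr, decreased signal indicating inhibition.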
MCF10A rerep – DNA re-replication induction in MCF 10a cells; MCF 10A DNA re-replication, Hoechst nuclear intensity, 48 h; Potency, µM (highest dose often 46.1 µM), without a hit: top-dose activity, positive = re-replication, hits mostly activators; 350,000 compounds, 2.9% hits; AID 624296; note: potency is the fitted concentration of half-maximal effect; % of control where 0% means no effect; nearly all actives have a fitted effect of over 50% in size
Active calls of the source: *; u = inconclusive; x = no result given; [ ] = dose if it differs, or a comment. This is a sample that favours compounds with a hit; in the whole collection about 11% have one here. Unless noted, calls come from the whole dose curve; as a rule, active = well fitted curve in the direction sought with a large enough effect; inconclusive = small, poorly fitted or top-dose-only effect, or another doubt; inactive = no such curve, though single readings can be large; an effect the other way counts as inactive or inconclusive.

SMILES | RORg inh | VP16 counter | SW480 rereplic | IL1B secr inh | MCF10A rerep
O=C(NCCc1ccccc1)c1ccc(-c2ccccc2C(F)(F)F)o1 | 16% | 7% | 9% | -59* | u
CCCn1c(=N)n(CCOc2ccc(OC)cc2)c2ccccc21 | 15% | 4% | 1% | -58* | u
COc1ccc(NC(=S)N(CCCN2CCC(C)CC2)Cc2cccs2)cc1 | 10% | 2% | 1% | -51* | 9%
O=C(CC1C(=O)NCCN1C(=O)Nc1ccc(Cl)cc1)Nc1ccc(F)cc1 (centres undefined) | 31% | -6% | -5% | -64* | 2%
COc1ccc(C2c3c(ncn(CCCO)c3=N)Oc3ccc4ccccc4c32)cc1 (centres undefined) | -28% | -16% | u | -96* | u
O=C(/C=C/c1cccs1)N1CCOCC1 | -1% | 2% | 1% | -5 | 0%
O=[N+]([O-])/C(C(Cl)=C(Cl)Cl)=C(/Sc1ccccc1)N1CCCCC1 | 44% | 6% | -3% | -89* | u
Cc1cc(C)c2nc(NNC(=O)c3ccc(S(=O)(=O)N4CCCC(C)C4)cc3)sc2c1 (centres undefined) | 0.79µM* | 5µM* | u | 120 | 15µM*
CN(C)c1ccc(/C=N\NC(=S)SCN2C(=O)C3CCC(C)(C2=O)C3(C)C)cc1 (centres undefined) | 0.32µM* | u | u | -3 | 7.3µM*
CCCNC(=O)C1(C)CCCN(C(=O)c2ccccc2OC)C1 (centres undefined) | x | x | x | 2 | x
CC(=O)c1cccc(NC(=O)c2sc(Cl)nc2C)c1 | 0%[1.91 µM] | -16% | -22% | -54* | 10%
COC(=O)COc1ccc(S(=O)(=O)N2CCCCCC2)cc1 | -5% | 0% | -6% | 19 | 5%
CCOC(=O)c1c(-c2ccc(C)o2)csc1NC(=O)CN1CCN(CC)CC1 | -1% | 5% | -6% | -18 | 18%
Cn1nc(-c2ccc(Cl)cc2)c2cc(C(=O)NCCN3CCOCC3)sc21 | -14% | -8% | 1% | -18 | 5%
S=C(NCCNC(=S)Nc1ccccc1Cl)Nc1ccccc1Cl | u | -15% | 0% | u | 7%
CCOc1ccc(NC(=O)c2cccnc2Cl)c([N+](=O)[O-])c1 | 18% | 17% | 23µM* | -1 | 8%
CCN(C(=S)NCc1ccccc1)c1ccccc1 | 14µM* | -8% | -1% | 40 | 20%
O=C1C(c2ccccc2)=[N+]([O-])c2ccccc21 | x | x | u | -88* | u
C=CCNC(=O)/C(C#N)=C/c1ccc2c(c1)OCCO2 | u | u | -5% | -20 | 4%
CCCCN(C)C(=O)c1oc2ccc(S(=O)(=O)N3CCCCCC3)cc2c1C | u | -6% | -2% | -68* | -8%
Oc1ccc2ccccc2c1CN1CCN(C/C=C/c2ccccc2)CC1 | u | u | u | -77* | -17%
CC(=O)c1ccc2c(c1)N(Cc1ccc3ccccc3c1)C(=O)C(C)S2 (centres undefined) | x | x | x | 0 | x
COc1ccccc1/C=C/C(=O)c1ccccc1 | u | 0% | u | -18 | 26µM*
CCS(=O)(=O)N1CCC(NC(=O)C(Cc2cc(OC)ccc2OC)NC(C)=O)CC1 (centres undefined) | -15% | -12% | 0% | 24 | -3%
CCOc1ccc(-c2nnc(-c3cccs3)o2)cc1 | 11µM* | u | -4% | u | u
SMILES | RORg inh | VP16 counter | SW480 rereplic | IL1B secr inh | MCF10A rerep
FC(F)(F)c1cccc(-c2nc3nc(Cl)c(Cl)nc3[nH]2)c1 | 10µM* | 5.6µM* | u | -18 | u
Cc1cccc(/C=N/NC(=O)c2cccc(NC(=O)c3ccccc3)c2)n1 | -17% | -4% | 5% | 32 | 9%
CC(C)N(Cc1ccccc1)C(=O)CC(=O)N(Cc1ccccc1)C(C)C | -16% | 4% | -2% | -17 | 6%
Cc1ccc(C)c(NC(=O)Cn2ccn(-c3ccc4c(c3)OCO4)c(=O)c2=O)c1 | x | x | -5% | 6 | 0%
Fc1ccc(-c2csc3ncnc(N4CCc5ccccc5C4)c23)cc1 | u | 6% | 17% | -1 | 10µM*
CCOC(=O)N1CCc2c(sc(NC(=O)CCS(=O)(=O)c3ccccc3)c2C(N)=O)C1 | 1% | -24% | -10% | -10 | u
CCOC(=O)C(C(C)=O)c1c(Br)c(O)c(O)c2c(C(=O)c3ccc(C)cc3)coc12 (centres undefined) | 13µM* | 16µM* | u | -27 | u
CN(C)CCCNc1nc(-c2ccccc2)nc2ccccc12 | 15% | -4% | 5% | u | 0%
CCC1=NN(C(=O)Cc2ccc(OC)cc2)C(O)(C(F)(F)F)C1 (centres undefined) | 11µM* | u | -3% | 10 | 2%
O=C(Nc1ccc(Cc2ccncc2)cc1)c1ccc(S(=O)(=O)N2CCCC2)cc1 | u | 11µM* | u | -96* | u
COc1cccc(/C=N/NC(N)=S)c1OS(=O)(=O)c1ccccc1 | u | u | -2% | 18 | -1%
Cc1ccc(S(=O)(=O)/N=C(/Nc2ccc(O)c(C(=O)O)c2)c2ccccc2)cc1 | x | x | -5% | 13 | -1%
CCOC(=O)c1ccc(Oc2nc(N(C)C)nc(N(C)C)n2)cc1 | 3% | 0% | 0%[9.22 µM] | -11 | -1%
CCOc1ccc(-c2[nH]ncc2-c2ccc(OC)c(OC)c2)c(O)c1 | u | u | 2.6µM* | -12 | u
Cc1cc(NC(=O)CSc2[nH]c(=O)cc(C(F)(F)F)c2C#N)no1 | x | x | -16% | -20 | 2%
Cc1sc2nc(CN(C(=O)NCc3ccccc3)C3CCCC3)[nH]c(=O)c2c1C | 4.5µM* | u | u | u | 5%
Cc1ccc2[nH]c(C(=O)N/N=C/c3ccccc3C(=O)O)c(-c3ccccc3)c2c1 | 15% | -3% | u | 18 | u
C/C(CCc1ccco1)=N/NC(=O)CCC(=O)Nc1cccc(Cl)c1 | 16% | -7% | -5% | 5 | -1%
Cc1ccc(C2=NC(C)(C)NC2=O)cc1 | -10% | 0% | 0% | -1 | 9%
CCCCn1c(CNC(=O)C(C)(C)C)nc2ccccc21 | 13µM* | u | -12% | 9 | 10%
Nc1nc(-c2ccccc2)c(-c2ccccc2)o1 | -16% | -6% | -75% | -14 | -9%
